One may read the inhibition as the relative decrease from the control value, in per cent.

The structures appear in SMILES notation. A number with no mark means an inactive call. For some of these results: Results with a measured potency or affinity are listed apart. Activity calls are given as the source filed them. Unless noted, how the calls were made is not given here.

Assay [1] is described as follows: antimalarial activity against Dd2 strain (AID 2302;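 active means growth inhibition above 50% at the single 2 µM test dose, taken to imply half-maximal potency below 2 µM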;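 further: 0% = DMSO untreated growth and 100% = chloroquine plus artemisinin killed control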). The note with it: P. falciparum Dd2 in RBCs, LDH growth readout, 72 h; at 2 µM; stronger effect = higher value.
Assay [2] can be described thus: HepG2 cytotoxicity, primary screen, cytotoxicity control for P. falciparum antimalarial project, cell-based, ATP luminescence (AID 2303;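 active means inhibition above 50%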;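 further: 0% = DMSO wells and 100% = digitonin-killed cells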). The settings on record: HepG2 viability, 24-48 h, at 10 µM, stronger effect = higher value.
For assay [3], the target named is L-lactate dehydrogenase (Plasmodium falciparum (isolate CDC / Honduras)) (UniProt Q27743). Kind of assay: PfLDH activity inhibition – cell lysate, 3D7 strain, counter-screen for P. falciparum growth inhibition project (AID 2304).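 Further: 0% = vehicle and 100% = reference inhibitor.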 The note with it: P. falciparum 3D7 crude extract, LDH APAD/NBT absorbance; at 2 µM; stronger effect = higher value. Background: The purpose of a counterscreen is to sort out artefacts and off-target activity.
Sequence of L-lactate dehydrogenase (Plasmodium falciparum (isolate CDC / Honduras)) (Q27743 whole entry, looked up): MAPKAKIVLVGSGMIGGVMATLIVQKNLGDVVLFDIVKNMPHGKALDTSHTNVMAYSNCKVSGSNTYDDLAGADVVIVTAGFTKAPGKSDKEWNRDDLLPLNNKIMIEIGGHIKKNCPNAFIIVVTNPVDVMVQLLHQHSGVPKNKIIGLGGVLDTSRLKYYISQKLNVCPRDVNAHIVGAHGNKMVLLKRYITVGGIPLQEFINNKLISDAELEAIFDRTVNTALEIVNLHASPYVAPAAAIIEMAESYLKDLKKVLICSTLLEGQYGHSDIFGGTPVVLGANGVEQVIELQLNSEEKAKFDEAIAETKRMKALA

The nature of assay [4]: inhibition of 3D7 malaria parasite growth – strain 3D7 (AID 2306).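 Further: 0% = DMSO wells and 100% = chloroquine plus artemisinin control wells.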 The note with it: P. falciparum 3D7 erythrocytic growth, LDH absorbance, 72 h; at 2 µM; stronger effect = higher value.
Assay [5] deals with Calcium-dependent protein kinase 1 (Plasmodium falciparum (isolate 3D7)) (UniProt P62344). The assay can be described thus: PfCDPK1 kinase inhibitors, biochemical, TCAMS library (AID 1159585; cut-off not given, nearly all actives have IC50 up to about 0.98 µM;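 further: inhibitors leave more ATP so luminescence rises with inhibition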). The settings on record: recombinant PfCDPK1, Kinase-Glo ATP depletion luminescence. (In general: In Kinase-Glo more light means more ATP remaining.)
Sequence of Calcium-dependent protein kinase 1 (Plasmodium falciparum (isolate 3D7)) (P62344 whole entry, looked up): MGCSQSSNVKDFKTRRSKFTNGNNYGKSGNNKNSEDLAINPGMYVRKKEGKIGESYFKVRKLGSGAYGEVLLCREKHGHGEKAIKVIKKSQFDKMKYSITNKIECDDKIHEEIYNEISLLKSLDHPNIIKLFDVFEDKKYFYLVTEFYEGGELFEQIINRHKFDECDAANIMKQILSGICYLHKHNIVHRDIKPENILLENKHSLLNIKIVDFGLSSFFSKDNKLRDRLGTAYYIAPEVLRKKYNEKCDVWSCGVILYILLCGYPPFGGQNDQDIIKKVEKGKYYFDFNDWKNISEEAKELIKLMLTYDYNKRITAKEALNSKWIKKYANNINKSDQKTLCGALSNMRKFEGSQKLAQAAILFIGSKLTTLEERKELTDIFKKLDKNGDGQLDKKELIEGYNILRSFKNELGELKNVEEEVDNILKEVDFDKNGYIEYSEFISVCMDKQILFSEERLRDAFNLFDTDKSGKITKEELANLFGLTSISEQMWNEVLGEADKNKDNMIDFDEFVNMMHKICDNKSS
In assay [6] the target is Plasmodium falciparum protein kinase 6 (PK6, PF3D7_1337100) (UniProt Q8IDW1). The assay can be described thus: PfPK6 kinase inhibitors, biochemical, TCAMS library (AID 1159586). The note with it: recombinant PfPK6, Kinase-Glo ATP depletion luminescence.
Sequence of Plasmodium falciparum protein kinase 6 (PK6, PF3D7_1337100) (Q8IDW1 1-305): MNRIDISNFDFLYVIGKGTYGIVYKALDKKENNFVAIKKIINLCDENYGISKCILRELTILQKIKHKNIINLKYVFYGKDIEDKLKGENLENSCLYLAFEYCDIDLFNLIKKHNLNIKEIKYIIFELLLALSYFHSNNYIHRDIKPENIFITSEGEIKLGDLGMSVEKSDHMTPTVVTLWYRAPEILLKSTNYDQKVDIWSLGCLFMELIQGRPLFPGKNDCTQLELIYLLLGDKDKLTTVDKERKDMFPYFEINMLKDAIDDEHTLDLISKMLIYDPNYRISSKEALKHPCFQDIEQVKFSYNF
For assay [7], the target named is Protein kinase 7 (PK7), Plasmodium falciparum 3D7 (PF3D7_0213400) (UniProt Q7YTF7). Kind of assay: inhibition of Plasmodium PK7 catalytic activity – biochemical, TCAMS antimalarial set, Kinase-Glo luminescence (AID 1159587). The settings on record: recombinant PfPK7, Kinase-Glo ATP depletion luminescence.
Sequence of Protein kinase 7 (PK7), Plasmodium falciparum 3D7 (PF3D7_0213400) (Q7YTF7 1-343): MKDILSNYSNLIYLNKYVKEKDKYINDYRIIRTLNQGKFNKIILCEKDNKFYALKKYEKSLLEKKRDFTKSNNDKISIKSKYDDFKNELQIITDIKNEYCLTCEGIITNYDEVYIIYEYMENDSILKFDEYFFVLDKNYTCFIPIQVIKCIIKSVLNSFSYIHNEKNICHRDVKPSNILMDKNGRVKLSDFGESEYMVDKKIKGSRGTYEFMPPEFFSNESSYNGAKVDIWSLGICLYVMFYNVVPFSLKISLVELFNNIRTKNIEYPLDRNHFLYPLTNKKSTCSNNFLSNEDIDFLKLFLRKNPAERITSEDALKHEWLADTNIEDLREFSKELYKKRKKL
For assay [8], the target named is Calcium-dependent protein kinase 4 (Plasmodium falciparum (isolate 3D7)) (UniProt Q8IBS5). The assay can be described thus: PfCDPK4 kinase inhibitors, biochemical, TCAMS library (AID 1159588; cut-off not given, nearly all actives have IC50 up to about 0.91 µM). The note with it: recombinant PfCDPK4, Kinase-Glo ATP depletion luminescence.
Sequence of Calcium-dependent protein kinase 4 (Plasmodium falciparum (isolate 3D7)) (Q8IBS5 whole entry, looked up): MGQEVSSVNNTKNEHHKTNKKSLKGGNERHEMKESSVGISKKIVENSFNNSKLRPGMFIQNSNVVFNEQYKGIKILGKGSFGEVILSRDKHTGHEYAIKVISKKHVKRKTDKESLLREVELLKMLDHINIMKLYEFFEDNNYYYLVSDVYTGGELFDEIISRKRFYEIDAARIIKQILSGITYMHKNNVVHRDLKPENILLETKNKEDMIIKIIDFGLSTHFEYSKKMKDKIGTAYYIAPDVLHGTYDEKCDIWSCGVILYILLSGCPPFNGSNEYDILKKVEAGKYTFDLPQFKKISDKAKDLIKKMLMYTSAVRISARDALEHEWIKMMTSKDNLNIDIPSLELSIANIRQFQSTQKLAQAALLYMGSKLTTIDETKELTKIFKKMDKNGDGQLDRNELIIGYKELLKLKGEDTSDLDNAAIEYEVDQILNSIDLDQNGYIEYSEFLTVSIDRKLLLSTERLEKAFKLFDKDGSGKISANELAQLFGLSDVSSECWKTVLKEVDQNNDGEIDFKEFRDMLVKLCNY

In the case of `Clc1ccc(-c2cc(-c3csc(NCCN4CCOCC4)n3)on2)c(Cl)c1`, the values for the growth inhibition in assay [1] and in assay [4] were 86% (active) and 97% (active), respectively. For the same molecule, the inhibition in assay [2] is 39%; in assay [3], -3%. Besides, the result in assay [5], in assay [6], in assay [7] and in assay [8] was inactive.
For `COc1ccc2nccc([C@@H](O)CN3CCC(NCc4ccc5nc[nH]c(=O)c5c4)CC3)c2c1`, the growth inhibition is 4% in assay [1] and 99% (active) in assay [4]. In addition, the inhibition in assay [2] was 12%; in assay [3], -13%. Besides, the result in assay [5], in assay [6], in assay [7] and in assay [8] was inactive.
As for `CN(C)CCCNCc1ccc(-c2ccc(CNCCc3ccccc3)cc2)cc1`, the growth inhibition in assay [1] was 87% (active); in assay [4] it was 100% (active). The inhibition in assay [2] is 61% (active); in assay [3], 0%. The outcome in assay [5], in assay [6], in assay [7] and in assay [8] was inactive.
As for `COc1ccc(NC(=O)Nc2ccc(-c3ccccc3)cc2)cc1Cn1nc(Cl)c(N2CCCNCC2)cc1=O`, the growth inhibition in assay [1] was 84% (active); in assay [4] it was 102% (active). In addition, the results for the inhibition in assay [2] and in assay [3] were 18% and 0%, respectively. The outcome in assay [5], in assay [6], in assay [7] and in assay [8] was inactive.
Regarding `O=C(Cc1cnc[nH]1)Nc1ccc(-c2cccc(-c3nc4ccc(C(F)(F)F)cc4[nH]3)c2)cc1`, the growth inhibition is 95% (active) in assay [1] and 101% (active) in assay [4]. Moreover, the values for the inhibition in assay [2] and in assay [3] were 20% and -8%, respectively. Moreover, the outcome in assay [5], in assay [6], in assay [7] and in assay [8] was inactive.
In the case of `O=C(Nc1cccc(-c2cccc(-c3nc4ccccc4[nH]3)c2)c1)c1ccncc1`, the growth inhibition is 38% in assay [1] and 99% (active) in assay [4]. The inhibition in assay [2] is 27%; in assay [3], -4%. Also, the outcome in assay [5], in assay [6], in assay [7] and in assay [8] was inactive.
On to `N#CC(c1ccc(Cl)cc1)c1ccc2c(C(F)(F)F)cc(C(F)(F)F)nc2n1` (stereo not given), for which the values for the growth inhibition in assay [1] and in assay [4] were 54% (active) and 97% (active), respectively. The figures for the inhibition in assay [2] and in assay [3] were 68% (active) and 1%, respectively. Besides, the outcome in assay [5], in assay [6], in assay [7] and in assay [8] was inactive.
For the molecule `Cn1cc(C2CCN(CCCCCNC(=O)/C=C/c3ccc(Cl)c(Cl)c3)CC2)c2cc(O)ccc21`, the values for the growth inhibition in assay [1] and in assay [4] were -2% and 94% (active), respectively. In addition, the inhibition in assay [2] is 11%; in assay [3], -2%. Moreover, the result in assay [5], in assay [6], in assay [7] and in assay [8] was inactive.
On to `CNC(=O)Cc1ccc(C(=O)Nc2cccc(-c3cccc(-c4nc5c(C)cccc5[nH]4)c3)c2)cc1`, for which the growth inhibition was 53% (active) in assay [1] and 96% (active) in assay [4]. The results for the inhibition in assay [2] and in assay [3] were 15% and 0%, respectively. In addition, the result in assay [5], in assay [6], in assay [7] and in assay [8] was inactive.
With `COc1cc(NC(=O)c2cc3c(C)nn(-c4cccc(C(F)(F)F)c4)c3s2)cc(OC)c1OC`, the growth inhibition in assay [1] was 50% (active); in assay [4], 101% (active). For the same molecule, the inhibition in assay [2] was 0%; in assay [3], 3%. Moreover, the result in assay [5], in assay [6], in assay [7] and in assay [8] was inactive.
As for `CCC1(CC)C(=O)N=C(N2CCCCC2)N(C)C1=O`, the growth inhibition is 66% (active) in assay [1] and 89% (active) in assay [4]. Moreover, the inhibition was -4% in assay [2] and 1% in assay [3]. Moreover, the outcome in assay [5], in assay [6], in assay [7] and in assay [8] was inactive.
As to `O=C(Nc1cccc(Cl)c1Cl)NC1CCN(Cc2cccc(O)c2)CC1`, the growth inhibition in assay [1] was 1%; in assay [4], 98% (active). For the same molecule, the inhibition is 1% in assay [2] and -1% in assay [3]. Further, the result in assay [5], in assay [6], in assay [7] and in assay [8] was inactive.
As for `CC(C)CCNc1nc(NCCc2ccccc2)c2cc(O)ccc2n1`, the growth inhibition in assay [1] is 97% (active); in assay [4] it was 101% (active). In addition, the results for the inhibition in assay [2] and in assay [3] were 6% and 7%, respectively. Further, the outcome in assay [5], in assay [6], in assay [7] and in assay [8] was inactive.
`COc1ccc(NC(=O)Nc2ccc(C)c(-c3ccc(C(=O)NCCN4CCCC4)cc3)c2)cc1`: the growth inhibition in assay [1] is 1%; in assay [4], 95% (active). Further, the inhibition was 18% in assay [2] and 3% in assay [3]. Besides, the result in assay [5], in assay [6], in assay [7] and in assay [8] was inactive.
For the molecule `CC(C)Cc1nc2nc(N)nc(N)c2cc1C(C)C`, the results for the growth inhibition in assay [1] and in assay [4] were 3% and 96% (active), respectively. The inhibition in assay [2] is 67% (active); in assay [3] it was 4%. For the same molecule, the result in assay [5], in assay [6], in assay [7] and in assay [8] was inactive.
In the case of `CC(=O)N[C@H](C(=O)Nc1cccc(-c2ccc(-c3nc4c(C)cccc4[nH]3)s2)c1)C(C)C`, the growth inhibition in assay [1] was 29%; in assay [4], 93% (active). Besides, the inhibition in assay [2] was 33%; in assay [3], 2%. The outcome in assay [5], in assay [6], in assay [7] and in assay [8] was inactive.
With `Nc1nc(N)c2cc(NC(=O)c3ccc(Cl)c(Cl)c3)ccc2n1`, the growth inhibition in assay [1] is 83% (active); in assay [4] it was 100% (active). Also, the inhibition is 100% (active) in assay [2] and 1% in assay [3]. Further, the result in assay [5], in assay [6], in assay [7] and in assay [8] was inactive.
As for `O=C(NCC1CCN(CC2CCCCC2)C1)c1cc(-c2cccc(C(F)(F)F)c2)cs1` (stereo not given), the growth inhibition was 21% in assay [1] and 96% (active) in assay [4]. Also, the values for the inhibition in assay [2] and in assay [3] were 47% and -3%, respectively. Moreover, the result in assay [5], in assay [6], in assay [7] and in assay [8] was inactive.
On to `N#Cc1ccc2c(c1)CCN(CCC1CCC(NC(=O)/C=C/c3nc4ccccc4s3)CC1)CC2` (stereo not given), for which the values for the growth inhibition in assay [1] and in assay [4] were -2% and 90% (active), respectively. Moreover, the inhibition is 6% in assay [2] and -4% in assay [3]. For the same molecule, the result in assay [5], in assay [6], in assay [7] and in assay [8] was inactive.
Take `CC(C)N1CCCN(C(=O)C2CCN(c3ccc(C(=O)N4CCCC4)cn3)CC2)CC1`: the results for the growth inhibition in assay [1] and in assay [4] were 12% and 86% (active), respectively. Further, the inhibition is 41% in assay [2] and 1% in assay [3]. The result in assay [5], in assay [6], in assay [7] and in assay [8] was inactive.

Source of the values: PubChem BioAssay.
